In ChEMBL document CHEMBL4513216, “Probing the Open Global Health Chemical Diversity Library for Multistage-Active Starting Points for Next-Generation Antimalarials” (ACS Infect Dis, 2020):
Out of some 69,000 compounds screened, about 8,600 (12%) showed an effect of 50% or more. Only a selection was taken, and strong results are over-represented in it overall.

Each compound was assayed on Plasmodium berghei (assay: Screen against P. berghei liver stage (PbLuc), transformed with Luciferase, at 10uM). Conditions: tested at 10 uM.
Format: functional, HepG2
`CNC(=O)C1CN(C(C)C)CCN1c1ncccn1` (configuration not stated) gave an INHIBITION of 47.1%. In the case of `CCc1ncncc1C(=O)N1CCCN(Cc2ccc(C)cc2)CC1`, the INHIBITION is reported as 56.6%. Compound `OC(CN1CCN(Cc2cc(F)cc(F)c2)CC1)C1CC1` (configuration not stated) has an INHIBITION of 5.85%. With `COc1ccc(C2=CCN(C(=O)CN(C)S(C)(=O)=O)CC2)cc1` the INHIBITION was -11.4%. `Fc1cnc(N2CCN3C[C@H](Oc4cncnc4)C[C@H]3C2)nc1` gave an INHIBITION of 56.4%. Compound `CCC(=O)Nc1ccc(OCC(=O)N(C)C(C)c2ccon2)cc1` (configuration not stated) has an INHIBITION of 10.7%. `Cc1ccccc1C(=O)NC1CCN(Cc2ncc(C(C)(C)C)o2)CC1` gave an INHIBITION of 66.1%. `N#CCCSc1sc2c(O)cc(O)nc2c1C#N` gave an INHIBITION of 38.2%. In the case of `CCCS(=O)(=O)N1C[C@@H]2CN(Cc3ccoc3)CCO[C@@H]2C1`, the INHIBITION is reported as -58.9%. In the case of `CC(=O)N1CC[C@@]2(O)CCCC[C@H]2[C@@H]1c1ccc2c(c1)OCO2`, the INHIBITION is reported as 52.1%. With `Cc1cccc(C)c1OCCNC(=O)NC(C)c1nncn1C` (configuration not stated) the INHIBITION was 50.4%. In the case of `O=C1NCCN1C1CCN(CCOc2cccc3ccccc23)CC1`, the INHIBITION is reported as 69.1%. With `CCn1cc(CNc2ccc3nccnc3c2)cn1` the INHIBITION was 18.8%. In the case of `Cc1nn(C)c(N(C)C)c1CNCc1ccccc1CO`, the INHIBITION is reported as 15.3%. `CN1CC[C@]2(CN(CC3CCOCC3)C[C@H]2c2ccccc2)C1=O` gave an INHIBITION of 43.4%. `CCN1CCCC(O)(c2nc(C)c(CCOc3ccccc3Cl)s2)CC1` (configuration not stated) showed an INHIBITION of 28%. `O=C(C1CC(c2cccc(F)c2)=NO1)N1CCc2ccccc21` (configuration not stated) was tested, and the INHIBITION was -12.2%. In the case of `c1cnc(N2C[C@H]3CCC[C@@H](CN4CCCC4)[C@H]3C2)nc1`, the INHIBITION is reported as 9.97%. `COCCNCC1(O)CCCN(Cc2ccc(F)c(F)c2)C1=O` (configuration not stated) was tested, and the INHIBITION was 6.65%. In the case of `COC(=O)c1ccc(C2SCC(=O)Nc3ccsc32)cc1` (configuration not stated), the INHIBITION is reported as 78.1%. With `OC1(CNc2ccc(F)cc2)CCNCC1` the INHIBITION was 6.29%. For `COc1cccc(C(=O)N2CCN(Cc3nc(C(C)C)no3)CC2)c1`, the INHIBITION was 43.3%. Work on `CC(=O)N1CCCC1c1nc(C)cc(-c2ccc(F)cc2)n1` (configuration not stated) yielded an INHIBITION of 48.4%. With `Cn1cncc1C(=O)N1CCCC(c2ccn[nH]2)C1` (configuration not stated) the INHIBITION was -35.9%. For `COCCCN1CCCC1c1noc(C2CC2)n1` (configuration not stated), the INHIBITION was 2.97%. For `CN(C)C(=O)c1cccc(CN2CCN(CC(O)C(C)(C)C)CC2)c1` (configuration not stated), the INHIBITION was -13.5%. Compound `Cc1ccc(NC2CCN(C(=O)c3ccc4c(c3)CCC4)CC2)nn1` has an INHIBITION of 18.2%. `CCS(=O)(=O)N1CCC2(CCN(Cc3ccc(C)o3)C2)C1` (configuration not stated) gave an INHIBITION of 13.1%. With `COc1ccc(N2CCCC3(C2)CN(c2cccnc2)CCO3)cc1` (configuration not stated) the INHIBITION was 8.85%. With `O=C(Cn1nc2c(cc1=O)CCCC2)NC(Cc1ccccc1)C(=O)O` (configuration not stated) the INHIBITION was -30.4%. `COc1cccc(CN2CCc3nc(C(N)=O)sc3CC2)c1` gave an INHIBITION of 2.41%. `CN(C)c1ncccc1CNC(=O)N1CCCC1CN1CCCC1` (configuration not stated) gave an INHIBITION of 57.8%. `CN1C(=O)CCCC12CCCN(C(=O)c1cccc(C(F)(F)F)c1)C2` (configuration not stated) gave an INHIBITION of 40.8%. For `Cc1ccc(NC2CCN(C(=O)COc3cccnc3)CC2)nn1`, the INHIBITION was 44.6%. Work on `Cc1nc(COC[C@H]2CCC[C@]23CN(C2CCOC2)CCO3)cs1` (some centres not stated) yielded an INHIBITION of 49.7%. `O=C(Cc1n[nH]c2ccccc12)N1CCCCC1Cn1cccn1` (configuration not stated) was tested, and the INHIBITION was -31.5%. For `Cc1cnc(C)c(N2CCN(CCCc3[nH]nc(C)c3C)CC2)n1`, the INHIBITION was 30.3%. `CCc1nnc(CN(C)c2nc(C3CCCC3)nc3c2cnn3C)o1` gave an INHIBITION of 1.81%. With `CCOCCN1CCCC1CS(N)(=O)=O` (configuration not stated) the INHIBITION was 61.5%. `Cc1cccc(CN2C[C@@H]3CCCO[C@@H]3[C@H](Nc3ccccn3)C2)n1` showed an INHIBITION of 25.3%. In the case of `COc1ccc(F)c(CN2CCCC(c3cc(O)nc(C)n3)C2)c1` (configuration not stated), the INHIBITION is reported as 25.8%. With `Clc1ccc2oc(C3CCN(Cc4nc(C5CC5)no4)CC3)nc2c1` the INHIBITION was 42.6%. `Cc1cc(CN2CCC3(CC2)COC(COCC2CC2)C3)no1` (configuration not stated) showed an INHIBITION of 22.2%. With `CC(C)C(=O)N1CCN(CCOc2cccc(C#N)c2)CC1` the INHIBITION was 39.2%. `O=C(NCC1CCOC1)Nc1ccc(Oc2ccc(F)cc2)nc1` (configuration not stated) showed an INHIBITION of 3.67%. `COCCn1cc(NC(=O)NCC(c2cccc(F)c2)N(C)C)cn1` (configuration not stated) gave an INHIBITION of 49.7%. With `CN1CCOC(CN(C(=O)CCCn2cccn2)c2nccs2)C1` (configuration not stated) the INHIBITION was -14.6%. `Cc1ccc(C)c(CSc2nnc(C(N)Cc3ccccc3)o2)c1` (configuration not stated) gave an INHIBITION of 43.8%. In the case of `CC1CCN(CC(=O)N(C)CCc2noc(C3CC3)n2)C1=O` (configuration not stated), the INHIBITION is reported as -22.1%. `O=C(N[C@@H]1CCN(Cc2ccc(F)cc2F)C[C@H]1O)c1cccnc1` gave an INHIBITION of -26.8%. In the case of `CC(C)c1nnc(NC(=O)C2CSCN2C(=O)C2CCC2)s1` (configuration not stated), the INHIBITION is reported as 61.2%. `CN(CCCc1cnn(C)c1)c1nccc(-c2cc(C(=O)O)ccn2)n1` showed an INHIBITION of 21.2%.
